Shown are actives, neighbours in structure and some others; about 5.7% of the full set was active somewhere.
KDM4E inh – inhibitors of human JMJD2E histone demethylase; 1.6% of 230,000 active; JMJD2E catalytic domain, FDH-coupled NADH fluorescence (FDH is formaldehyde dehydrogenase); AID 2147; Potency, µM (top dose mostly 57.1 µM), without a hit: top-dose activity change, negative = inhibition, actives largely listed as inhibitors; B2RXH2; active = well fitted inhibition curve with a large enough effect, not every such curve was filed as active; inconclusive = small, poorly fitted or top-dose-only effect, or another doubt; inactive = no such curve, though single readings can be large or run the other way;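 note: potency is the fitted concentration of half-maximal effect; 0% = wells with enzyme and -100% = buffer wells without enzyme; nearly all actives have a fitted effect of over 50% in size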
L3MBTL1 inh – L3MBTL1 (human) inhibition; Q9Y468; AlphaScreen L3MBTL1–H3K9me1 peptide binding; Potency, µM (titrated, usually from 57.1 µM), without a hit: at the top dose activity, negative = inhibition, actives largely listed as inhibitors; 0.66% of 230,000 active; AID 485360; note: potency is the fitted concentration of half-maximal effect; % is set by controls: 0 for no effect and ±100 for the full control effect; nearly all actives have a fitted effect of over 60% in size
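Read-out is AlphaScreen signal from streptavidin donor and nickel chelate acceptor beads (10 ug/mL final each) bridging L3MBTL1 (50 nM) and biotinylated K9-monomethylated H3(1-15) peptide (75 nM), after 30 min compound exposure at room temperature.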
HP1b chromo inh – blocks HP1-beta chromodomain binding to methylated histone tails; 0.56% of 390,000 active; AID 540317; P83916; AlphaScreen HP1-beta / biotin-H3K9me3 peptide binding; Potency, µM (series often up to 114 µM), for inactives: at the top dose activity change, negative = inhibition, hits mostly inhibitors; note: potency is the fitted concentration of half-maximal effect; nearly all actives have a fitted effect of over 70% in size
Target sequence (P83916 whole entry, looked up): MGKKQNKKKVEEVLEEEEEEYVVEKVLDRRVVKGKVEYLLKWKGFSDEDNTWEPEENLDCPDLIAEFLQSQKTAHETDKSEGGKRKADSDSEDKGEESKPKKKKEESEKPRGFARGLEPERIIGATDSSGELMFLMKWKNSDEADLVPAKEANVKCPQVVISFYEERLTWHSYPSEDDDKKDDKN
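HP1-beta protein (50 nM final) preincubated 30 min at room temperature with biotinylated H3(1-18)K9me3 peptide (50 nM) in PBS pH 7.4, 0.01% Tween-20, then compound added for 30 min. AlphaScreen streptavidin donor/nickel chelate acceptor beads (10 ug/mL final), 30 min dark, luminescence read.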
BAZ2B inh – blocks human BAZ2B | Q9UIF8 | AlphaScreen BAZ2B-H3K14Ac peptide displacement | Potency, µM (doses to about 114 µM), for inactives: at the highest dose activity change, negative = inhibition, most hits filed as inhibitors | 4.4% of 360,000 active | AID 504333; note: potency is the fitted concentration of half-maximal effect; % is set by controls: 0 for no effect and ±100 for the full control effect; nearly all actives have a fitted effect of over 60% in size
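BAZ2B 50 nM plus b-H3(5-23)K14Ac 50 nM, PBS pH 7.4/0.01% Tween-20, 30 min RT; compound added (max 110 uM), 30 min RT; streptavidin donor/Ni-chelate acceptor beads 10 ug/mL final, 20 min dark; AlphaScreen read.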
PI5P4K alpha inh – inhibitors of human PI5P4K alpha | 1.2% of 330,000 active | AID 652105 | max response, % | PI5P4Kalpha enzyme, ADP-Glo luminescence, 60 min; active compounds read low; active = max response of -50% or lower; inconclusive = between -30% and -50%; inactive = -30% or higher; note: value at the top dose of about 77 µM; % is set by controls: 0 for no effect and ±100 for the full control effect
Target sequence (P48426 whole entry, looked up): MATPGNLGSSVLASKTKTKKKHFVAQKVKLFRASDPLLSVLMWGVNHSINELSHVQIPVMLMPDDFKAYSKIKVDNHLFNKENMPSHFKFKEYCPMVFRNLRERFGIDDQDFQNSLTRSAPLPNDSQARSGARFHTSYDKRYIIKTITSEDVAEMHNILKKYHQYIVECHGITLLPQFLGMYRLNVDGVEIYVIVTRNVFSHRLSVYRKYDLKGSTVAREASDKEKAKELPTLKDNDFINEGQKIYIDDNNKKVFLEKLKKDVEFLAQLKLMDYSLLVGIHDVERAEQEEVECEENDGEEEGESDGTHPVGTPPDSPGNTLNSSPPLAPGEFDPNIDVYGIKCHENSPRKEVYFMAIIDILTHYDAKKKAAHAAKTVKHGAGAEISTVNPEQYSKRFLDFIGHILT
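Reactions run in 0.038 M HEPES pH 7.4, 0.28 mM EGTA, 0.1% CHAPS and 5% DMSO, with PI5P4Kalpha, substrate, compound and 5 microM ATP final, one hour at room temperature. Readout is ADP-Glo luminescence.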
JMJD2A Tudor – JMJD2A Tudor domain (human) inhibition | 4.4% of 390,000 active | Potency, µM (series often up to 114 µM), inactives show top-dose activity change, negative = inhibition, usual class: inhibitors | O75164 | AlphaScreen JMJD2A-Tudor / H3K4me3 peptide binding; note: potency is the fitted concentration of half-maximal effect; % is set by controls: 0 for no effect and ±100 for the full control effect; nearly all actives have a fitted effect of over 50% in size
The depositor's hits bear a star; [ ] = another dose, or the depositor's remark. Unless noted, calls come from the whole dose curve; as a rule, active = well fitted inhibition curve with a large enough effect; inconclusive = small, poorly fitted or top-dose-only effect; inactive = no such curve, though single readings can be large or run the other way.

Screening COc1ccccc1Cc1c(-c2ccco2)nc2ccc(C)cn12 returned PI5P4K alpha inh -19.
`COc1ccc2c(CCNC(=O)c3ccco3)c[nH]c2c1` gave KDM4E inh -5%, L3MBTL1 inh -5%, HP1b chromo inh 11%, BAZ2B inh -31%, PI5P4K alpha inh 3 and JMJD2A Tudor -19%.
C#CCOCCOCCOCCNc1nc(N2CCN(C(=O)[C@H]([C@@H](C)CC)n3cc(CCCN=C(N)N)nn3)CC2)nc(N2CCN(C(=O)[C@H]([C@@H](C)CC)n3cc(CCCN=C(N)N)nn3)CC2)n1 was read as KDM4E inh inconclusive, L3MBTL1 inh -2% and BAZ2B inh inconclusive.
Screening N#Cc1ccccc1OCCCNC1CCCC1 returned KDM4E inh -23%, L3MBTL1 inh 7%, HP1b chromo inh inconclusive, BAZ2B inh inconclusive, PI5P4K alpha inh -1 and JMJD2A Tudor -100%.
For NC(=S)NN=C(c1ccc(Br)cc1)C1CC1 the results were HP1b chromo inh inconclusive, PI5P4K alpha inh -1 and JMJD2A Tudor 0.79µM*.
O=[N+]([O-])/C(C(Cl)=C(Cl)Cl)=C(\Nc1ccc(F)cc1)n1cncn1 was read as KDM4E inh inconclusive and BAZ2B inh 28µM*.
`CC(C)c1ccc(/C=C/C(=O)Nc2nn[nH]n2)cc1` gave KDM4E inh 2% and BAZ2B inh -16%.
Screening CC(C)(C)C1CCc2c(sc(NC(=O)CCC(=O)O)c2C(=O)Nc2ccccc2C(F)(F)F)C1 (stereo unspecified) returned HP1b chromo inh -17%, BAZ2B inh 50µM* and JMJD2A Tudor 56µM*.
For CCCc1sc(N2CCCC(C(N)=O)C2)nc1-c1ccccc1 (stereo unspecified) the results were KDM4E inh 8%, L3MBTL1 inh -8%, HP1b chromo inh inconclusive, BAZ2B inh inconclusive, PI5P4K alpha inh -1 and JMJD2A Tudor 28µM*.
Screening Cc1cccc(-c2n[nH]c(=S)n2-c2ccccc2)c1[N+](=O)[O-] returned KDM4E inh -8%, L3MBTL1 inh 9%, HP1b chromo inh 23%, BAZ2B inh 5%, PI5P4K alpha inh -7 and JMJD2A Tudor 35µM*.
Screening CC(C)C[C@H](NC(=O)[C@@H]1Cc2ccccc2CN1C(=O)OC(C)(C)C)C(=O)NCC1CCC(C(=O)O)CC1 (stereo partly specified) returned KDM4E inh 25µM*, HP1b chromo inh 25%, BAZ2B inh -17%, PI5P4K alpha inh 5 and JMJD2A Tudor -5%.
Screening COc1ccc(-n2nc(C(=O)O)cc2-c2ccccc2)cc1 returned L3MBTL1 inh -1%, HP1b chromo inh 29%, BAZ2B inh -6%, PI5P4K alpha inh -9 and JMJD2A Tudor -12%.
`C=CCn1c(-c2ccc(=O)n(Cc3ccccc3)c2)n[nH]c1=S` gave KDM4E inh 5%, L3MBTL1 inh 5% and BAZ2B inh -23%.
COc1ccc(Cn2c(CCC(=O)NCc3ccc(Cl)cc3)nc3cccnc32)cc1 was read as HP1b chromo inh 72%, BAZ2B inh 17% and JMJD2A Tudor -25%.
Cc1oc(-c2ccc(Cl)cc2)nc1Cn1c(=O)cc(C)c2c(C)nn(-c3ccccc3)c21 was read as HP1b chromo inh 68%, BAZ2B inh 1% and JMJD2A Tudor 9%.
CCN(c1ccccc1)S(=O)(=O)c1ccc(C(=O)Nc2nnc(C3CC3)o2)cc1 was read as KDM4E inh inconclusive, L3MBTL1 inh -2%, HP1b chromo inh 15%, BAZ2B inh 79µM*, PI5P4K alpha inh -3 and JMJD2A Tudor -17%.
Screening COc1ccc(NC(=O)CN(c2cc(C)cc(C)c2)S(=O)(=O)c2c(C)n[nH]c2C)cc1 returned KDM4E inh 0%, HP1b chromo inh -9%, BAZ2B inh 6%, PI5P4K alpha inh -4 and JMJD2A Tudor 50µM*.
CN(C)CCNc1nc(-c2ccco2)c2c(c1C#N)CC(C)(C)OC2 was read as KDM4E inh inconclusive, L3MBTL1 inh 8%, HP1b chromo inh 37%, BAZ2B inh 2% and JMJD2A Tudor 1%.
CC(=O)c1cccc(OCC(=O)N(Cc2ccco2)c2c(N)n(Cc3ccccc3)c(=O)[nH]c2=O)c1 was read as L3MBTL1 inh 3%, HP1b chromo inh 23%, BAZ2B inh -5%, PI5P4K alpha inh -5 and JMJD2A Tudor 3%.
Screening CC(C)(CO)Nc1ccc([N+](=O)[O-])cc1[N+](=O)[O-] returned KDM4E inh 3%, L3MBTL1 inh -5%, HP1b chromo inh 13%, BAZ2B inh 4%[57.1 µM], PI5P4K alpha inh -7 and JMJD2A Tudor -8%.
For CCOC(=O)C1=c2s/c(=C\c3ccncc3)c(=O)n2C(N)=C(C(=O)OC)C1c1ccncc1 (stereo unspecified) the results were KDM4E inh 5%, L3MBTL1 inh 2%, HP1b chromo inh 45%, BAZ2B inh -16%, PI5P4K alpha inh -1 and JMJD2A Tudor -25%.
COc1ccc(C(=O)N2CCN(C3CCC(c4ccccc4)CC3)CC2)cc1OC (stereo unspecified) was read as KDM4E inh inconclusive, L3MBTL1 inh 2%, HP1b chromo inh -49%, BAZ2B inh 50µM* and JMJD2A Tudor 2.8µM*.
`Nc1nc(=S)c2[nH]c(=S)[nH]c2[nH]1` gave HP1b chromo inh -16%[57 µM], PI5P4K alpha inh inconclusive and JMJD2A Tudor 3.2µM*.
Cc1cccc(-c2onc3ccc(C(=O)/C=C/N(C)C)cc23)c1 was read as HP1b chromo inh 12%, BAZ2B inh inconclusive, PI5P4K alpha inh -68* and JMJD2A Tudor -32%.
Screening CCOc1ccc2c(c1)c(N=NC(N)=S)c(O)n2C returned KDM4E inh -3%, L3MBTL1 inh -12%, HP1b chromo inh 46%, BAZ2B inh -19%, PI5P4K alpha inh -1 and JMJD2A Tudor -12%.
For CCN1C(=O)/C(=C/C=C2\C=CN(CC)c3ccccc32)SC1=S the results were KDM4E inh inconclusive, L3MBTL1 inh -18%, HP1b chromo inh 3.5µM*, BAZ2B inh 2µM*, PI5P4K alpha inh -14 and JMJD2A Tudor inconclusive.
`Cc1cc2oc(C(=O)N(Cc3ccc(N(C)C)cc3)Cc3ccco3)c(C)c2cc1Cl` gave HP1b chromo inh inconclusive, BAZ2B inh 13µM* and JMJD2A Tudor 13µM*.
COC(=O)[C@]1(C)N[C@H](CN(C)S(=O)(=O)c2ccc(C)cc2)[C@@H]2C(=O)N(C)C(=O)[C@@H]21 was read as L3MBTL1 inh 8%, HP1b chromo inh 20%, PI5P4K alpha inh 0 and JMJD2A Tudor 79µM*.
For CN(C)c1ccc(C=NC(CO)C(O)c2ccc([N+](=O)[O-])cc2)cc1 (stereo unspecified) the results were KDM4E inh 58%, HP1b chromo inh 6%, BAZ2B inh -14%, PI5P4K alpha inh 4 and JMJD2A Tudor -5%.
`O=C(Nc1ncn[nH]1)c1ccccc1O` gave KDM4E inh inconclusive, L3MBTL1 inh 1%, HP1b chromo inh 42%, BAZ2B inh 79µM*, PI5P4K alpha inh -12 and JMJD2A Tudor -27%.
O/N=C1\CCCc2c1nc(-c1ccccc1F)n2O was read as KDM4E inh inconclusive, HP1b chromo inh -2%, BAZ2B inh 50µM*, PI5P4K alpha inh -2 and JMJD2A Tudor 32µM*.

From PubChem
